# From PubChem BioAssay
# Rab9 promoter act: Rab9 promoter activation | Huh7 Rab9 promoter-luciferase reporter, luminescence, 24 h | Potency, µM (top dose mostly 9.22 µM), for inactives: at the highest dose activation, negative = inhibition, actives largely listed as activators | 320,000 tested, 2.8% active | AID 485297; further: % of control where 0% means no effect; nearly all actives have a fitted effect of over 60% in size
#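 Quantitative HTS format; Huh7 Rab9-luciferase reporter cells (1500/well) receive compound 2 h post-plating, incubate 24 h at 37 °C, then get luciferase reagent for 10 min before luminescence reading.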
# ELG1 genotox: inducers of genotoxicity in HEK293T ELG1-luciferase cells; HEK293T ELG1-luciferase reporter, luminescence, 16 h; Potency, µM (doses to about 46 µM), without a hit: top-dose activity change, positive = activation, actives largely listed as activators; 330,000 tested, 1.3% active; further: % of control where 0% means no effect; nearly all actives have a fitted effect of over 60% in size
#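 Genotoxicity was scored as increased ELG1-luciferase reporter signal, measured by ONE-Glo luminescence (30 min, room temperature). Compound or vehicle exposure of the HEK293T reporter cells lasted 16 hr at 37°C.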
# ELG1 repair inh: blocks ELG1-dependent DNA repair in HEK293T cells; HEK293T ELG1-luciferase reporter, luminescence, 16 h; DNA damage induced by 5-fluorouridine; AID 504467; 330,000 tested, 2.3% active; Potency, µM (top dose mostly 46.1 µM), for inactives: at the highest dose activity change, negative = inhibition, most hits filed as inhibitors; further: on the % scale 0 is the no-effect control and ±100 the full control effect; nearly all actives have a fitted effect of over 55% in size
#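 Luminescence from the luciferase reporter, measured 30 min after ONE-Glo reagent at room temperature, was the read-out. Beforehand, 2,000 cells per well were exposed for 16 hr at 37 °C to 5-fluorouridine together with compound or vehicle.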
# SMN2 splice enh: SMN2 splice variant enhancement | HEK293 SMN2-luciferase splicing reporter, luminescence, 30-36 h | Potency, µM (highest dose often 46.1 µM), without a hit: at the highest dose activity change, positive = activation, most hits filed as activators | 210,000 tested, 2.8% active; further: % of control where 0% means no effect; nearly all actives have a fitted effect of over 55% in size
#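 qHTS luciferase splicing reporter: luminescence rises when SMN2 exon 7 is included in transfected HEK293 cells. Compound exposure lasted 30-36 h at 37C, with 4.5 mM final sodium butyrate as control, followed by a ONE-Glo read.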
# NPC1 promoter act: activates the NPC1 promoter | Huh7 NPC1 promoter luciferase reporter, 24 h | 320,000 tested, 2.4% active | Potency, µM (titrated, usually from 9.22 µM), without a hit: at the top dose activation, most hits filed as activators; further: % of control where 0% means no effect; nearly all actives have a fitted effect of over 60% in size
#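 Stable NPC1-promoter luciferase Huh7 line; cpd (DMSO) 24 h, 37 °C, 5% CO2; Amplite luciferase reagent 10 min RT; luminescence readout. qHTS format.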
# FLuc modulator: firefly luciferase modulation, counter-screen for miR-21 project. P08659. purified FLuc, Km substrates, luminescence inhibition. Potency, µM (highest dose often 57.5 µM), for inactives: top-dose activity change, negative = inhibition, usual class: inhibitors. 360,000 tested, 6.9% active. AID 588342;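 further: plate controls were vehicle for no effect and reference inhibitor for full effect; nearly all actives have a fitted effect of over 55% in size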
# Target sequence (P08659 whole entry, looked up): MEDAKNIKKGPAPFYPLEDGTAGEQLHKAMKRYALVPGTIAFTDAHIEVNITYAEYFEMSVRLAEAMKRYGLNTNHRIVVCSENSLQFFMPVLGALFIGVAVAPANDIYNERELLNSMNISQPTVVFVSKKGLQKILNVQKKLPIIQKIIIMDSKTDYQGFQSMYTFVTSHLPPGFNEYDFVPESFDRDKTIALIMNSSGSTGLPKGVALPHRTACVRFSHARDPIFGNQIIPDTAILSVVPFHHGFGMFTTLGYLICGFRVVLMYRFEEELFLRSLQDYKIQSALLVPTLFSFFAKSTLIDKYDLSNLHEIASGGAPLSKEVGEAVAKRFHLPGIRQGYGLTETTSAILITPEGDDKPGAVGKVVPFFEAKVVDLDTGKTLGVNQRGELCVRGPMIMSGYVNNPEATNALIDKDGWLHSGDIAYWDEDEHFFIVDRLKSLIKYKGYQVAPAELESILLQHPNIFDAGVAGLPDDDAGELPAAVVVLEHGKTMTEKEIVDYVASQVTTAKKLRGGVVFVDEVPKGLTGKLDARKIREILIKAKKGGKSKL
#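 Purified P. pyralis luciferase (10nM final) with 10uM D-luciferin and 10uM ATP (Km levels) in 50mM Tris acetate pH 7.5, 10mM Mg acetate, 0.01% Tween-20, 0.05% BSA; qHTS 6-point titration, ~60 µM downward; luminescence read.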
# * = called active by the depositor; ? = inconclusive; · = no result shown; [ ] = dose if it differs, or a comment. This is a sample that favours compounds with a hit; in the whole collection about 9.3% have one here. The call rests on the fitted dose curve; in most records, active means well fitted curve in the direction sought with a large enough effect; inconclusive means small, poorly fitted or top-dose-only effect, or another doubt; inactive means no such curve, though single readings can be large; an effect the other way counts as inactive or inconclusive. Potency means the concentration at half of the fitted maximal effect.
SMILES,Rab9 promoter act,ELG1 genotox,ELG1 repair inh,SMN2 splice enh,NPC1 promoter act,FLuc modulator
C(=C\c1nnc2c3ccccc3ncn12)/c1ccccc1,3.2µM*,?,?,14µM*,4.5µM*,1.7µM*
CCn1cc(C(=O)NC2CCCCCC2)c2cc(OC)c(OC)cc2c1=O,0%,-9%,13µM*,-18%,0%,-2%
COc1ccc(-c2cc(=NC(CC(C)C)C(=O)O)c3cc(C)ccc3o2)cc1 (stereo unspecified),3%,?,?,11µM*,?,0.85µM*
Cc1ccccc1CN1CCC(n2nccc2NC(=O)c2ccc3c(c2)OCO3)CC1,21%,?,?,·,?,19µM*
COc1cccc(C(=O)O/N=C(\N)c2ccccn2)c1,3.2µM*,?,?,·,2.5µM*,0.076µM*
CC(C)CC(=O)Nc1ccc(-c2nc3ccccc3c(=O)o2)cc1,1%,19%,?,8%,3%,1.7µM*
O=c1[nH]c2cc3c(cc2cc1C(c1nnnn1Cc1ccccc1)N1CCCCCC1)OCCO3 (stereo unspecified),-2%,-6%,?,9%,0%,0%
CN1/C(=C/c2cc[n+](C)c3ccccc23)C=Cc2ccccc21,-39%,-21%,1.3µM*,-90%,-43%,13µM*
Cc1ccc(/C=N/Nc2nnc(Cl)c3ccccc23)cc1,?,2.3µM*,?,4.5µM*,?,0.6µM*
Cc1cc(=O)n2[nH]c(N)c(N=Nc3ccccc3)c2n1,2%,-6%,-7%,18%,-2%,?
CCOC(=O)c1cc2c(C)n(-c3ccc(OCC)cc3)c(C)c2cc(C(=O)OCC)c1=O,0%,1%,13%,6%,0%,-13%
CCN1C(=O)/C(=C2/C=Cc3ccccc3N2C)OC1=S,3.5µM*,?,?,?,2.5µM*,?
Cc1cccc(NC(=O)CSc2nnc(NC(=O)Nc3ccccc3)s2)c1C,·,·,·,·,·,-10%
O=C(O)c1cc2c(cc1S(=O)(=O)O)[C@H]1[C@@H](C3[C@H]2[C@@]2(Cl)C(Cl)=C(Cl)C3(Cl)C2(Cl)Cl)[C@]2(Cl)C(Cl)=C(Cl)C1(Cl)C2(Cl)Cl (stereo partly specified),·,·,·,-4%[9.22 µM],·,·
Fc1ccc(/C=N/NC2=Nc3cccc4cccc2c34)cc1,1.6µM*,12µM*,?,11µM*,1.6µM*,1.7µM*
O=C(COC(=O)c1ccccc1[N+](=O)[O-])c1ccc2c(c1)OCO2,0.32µM*,?,?,·,0.32µM*,0.019µM*
Cc1ccc(NC(=O)CC(=O)c2ccccc2)cc1C,4µM*,?,?,·,?,15µM*
Cc1ccc2nc(CSc3nnc(Nc4ccccc4C)s3)cc(=O)n2c1,-2%,-7%,26µM*,-26%,1%,2%
CCOc1ccccc1N(CC(=O)Nc1c(C)n(C)n(-c2ccccc2)c1=O)S(=O)(=O)c1ccccc1,-5%,-1%,-3%,·,-3%,4%
CCCN(CCC)C(=O)Cn1c(=O)n(-c2ccc(C)cc2)c(=O)c2ccc(C(=O)NCc3ccccc3Cl)cc21,·,·,·,5%,·,0%
COc1cccc(-c2noc(COc3ccccc3Cl)n2)c1,·,·,·,?,·,11µM*
N#Cc1ccccc1Sc1ccccc1C(=O)OCC(=O)NC12CC3CC(CC(C3)C1)C2,-3%,-2%,21µM*,-24%,-1%,-15%
CC(=O)c1ccc(N2CCN(C(=O)c3cc(S(=O)(=O)N4CCOCC4)ccc3C)CC2)cc1,·,2%,10%,·,·,·
Cc1ccc(CNC(=O)CCCCCn2c(=O)c3sccc3n(CC(=O)Nc3c(C)cc(C)cc3C)c2=O)cc1,·,·,·,3%,·,0%
Cc1ccc(NC(=O)N2CCCC2)cc1Cl,28%,10%,?,16%,17%,-20%
